Cl transport mod – modulates chloride dependent transport by human KCC2; 190,000 tested, 2.2% active; AID 1456; Q9H2X9; KCC2 cells, thallium flux FluoZin-2 fluorescence; B-score of Tl+ flux slope (higher = more flux/activation; lower = inhibition) at 10 µM;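 active = thallium flux slope and its plate-corrected score both differing from the plate sample mean at a set confidence after two filtering rounds, in either direction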;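 note: slope of fluorescence scaled to starting intensity during 10 to 20 s after thallium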
ROMK mod – human ROMK K+ channel modulation, primary screen; Tet-inducible ROMK, thallium flux fluorescence; actives lie on both sides; B-score at 10 µM; 130,000 tested, 2% active;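 active = signal ratio slope over the read window, or its plate-corrected B-score, at least 3 SD from the plate mean, either direction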;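 note: B-score of the F/F0 ratio slope over 7 to 12 s after thallium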
S1P4 antag – blocks the human S1P4 receptor; inhibition, % at 4.98 µM; O95977; 220,000 tested, 0.26% active; S1P4-expressing cells, antagonist mode, reporter read-out; in the data active = inhibition above about 29%
S1P3 antagonist – blocks the human S1P3 receptor. Q99500. CHO S1P3 NFAT-BLA reporter, FRET fluorescence, antagonist mode. inhibition, % at 4.98 µM. 170,000 tested, 0.27% active. AID 485;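 active = inhibition above the plate cutoff, the mean inhibition of test wells on that plate plus 3 SD, cut at about 28% in these data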;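 note: cells challenged with S1P at its EC80 of 0.8 µM; blue over green emission ratio from cleaved BLA substrate after 4 h stimulation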
Target sequence (Q99500 whole entry, looked up): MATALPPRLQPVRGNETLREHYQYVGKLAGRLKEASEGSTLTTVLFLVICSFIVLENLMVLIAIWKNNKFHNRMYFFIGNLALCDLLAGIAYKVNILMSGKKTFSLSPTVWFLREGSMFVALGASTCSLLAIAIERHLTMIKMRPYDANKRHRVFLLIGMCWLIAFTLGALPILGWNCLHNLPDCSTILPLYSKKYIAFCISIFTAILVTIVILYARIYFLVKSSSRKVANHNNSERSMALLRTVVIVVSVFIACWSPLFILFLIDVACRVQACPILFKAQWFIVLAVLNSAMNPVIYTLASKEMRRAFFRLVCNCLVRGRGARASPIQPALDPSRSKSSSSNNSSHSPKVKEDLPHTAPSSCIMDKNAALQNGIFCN
S1P4 ag – activates the human S1P4 receptor. O95977. S1P4-expressing cell line, agonist reporter assay. activation, % at 4.98 µM. 220,000 tested, 0.35% active. AID 1509; in the data active = activation above about 11%
RAM network inh – blocks the yeast RAM network | S. cerevisiae dse1pr::URA3 reporter, 5-FOA growth OD615, 2 d; analog-sensitive cbk1-as2 kinase mutant strain | inhibition, % at 50 µM | 190,000 tested, 1.8% active;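 active = inhibition above a set limit, 3 SD over mean compound inhibition, cut at about 8.4% in these data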;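 note: inhibition rescues growth on 5-FOA so higher OD means more RAM inhibition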
KCC2 secondary – KCC2 (human) modulation, secondary assay; shares compounds with Cl transport mod; normalised thallium flux (F/F0 slope) at 10 µM; HEK293-KCC2, thallium flux, FluoZin2 fluorescence; hits give high values; 3,700 tested, 15% active;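 active = thallium flux slope above the same plate's solvent-only control mean plus 3 SD; inconclusive = the two replicate wells disagree; inactive = no significant difference from solvent-only control wells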
KCC2 bumet counter – thallium flux persisting under bumetanide in KCC2 cells, counter-screen secondary assay | shares compounds with Cl transport mod | HEK293-KCC2 + bumetanide/ouabain, thallium flux FluoZin2; hits give high values | normalized thallium flux at 10 µM | 3,700 tested, 49% active | AID 1714;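 active = thallium entry rate above the same plate's blocked-transporter control wells by more than 3 SD; inconclusive = the two repeat wells disagree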;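 note: raw slope of fluorescence over initial fluorescence between 10 and 20 s after thallium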
KCC2 secondary2 – confirmation of human KCC2 transport modulators | shares compounds with Cl transport mod | HEK293-KCC2, thallium flux FluoZin2 fluorescence; actives lie on both sides; F/F0 rise rate, 10–20 s post-thallium | normalized thallium flux at 10 µM | 3,700 tested, 23% active | AID 1715;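 active = thallium flux slope more than 3 SD above or below the plate's solvent-only control mean, mostly below; inconclusive = the two repeat wells disagreed; inactive = no significant shift from solvent-only controls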
HEK counter1 – parental HEK flux effect, counter-screen | shares compounds with Cl transport mod | HEK293 parental cells, thallium flux FluoZin2, ouabain; baseline-ratio fluorescence slope, 10–20 s after thallium | thallium flux rate (normalised fluorescence) at 10 µM | 3,700 tested, 46% active;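 active = thallium flux rate significantly above the same plate's solvent-only control wells, beyond their mean plus 3 SD; inconclusive = the two replicate wells gave conflicting results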
KCC2 retest ouab – confirmation of human KCC2 modulators with ouabain; AID 1717; raw Tl+ flux slope (below DMSO = inhibition, above = activation) at 10 µM; HEK293-KCC2, thallium flux FluoZin2 fluorescence; bidirectional: low = inhibitor, high = activator; 3,700 tested, 48% active; shares compounds with Cl transport mod;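 active = thallium flux slope beyond 3 SD from same-plate DMSO control mean in most replicates, usually higher, sometimes lower; inconclusive = repeat tests gave conflicting results; inactive = no significant difference from controls in most replicates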;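 note: slope of initial-normalized fluorescence between seconds 10 and 20 after thallium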
HEK counter2 – counter-screen for KCC2 modulators: effect in parental HEK293 cells; thallium flux slope at 10 µM; 3,700 tested, 33% active; AID 1718; shares compounds with Cl transport mod; thallium flux FluoZin-2 fluorescence slope;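 active = thallium flux slope above the same plate's solvent-control mean plus 3 SD in both duplicate wells; inconclusive = duplicate wells that disagreed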;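 note: run without ouabain in cells lacking the KCC2 cotransporter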
A number is an active result; - = inactive; ? = inconclusive; . = no result given. A selection: hits, their analogues and other compounds. The true share with any hit is near 5.1%.

SMILES | Cl transport mod | ROMK mod | S1P4 antag | S1P3 antagonist | S1P4 ag | RAM network inh | KCC2 secondary | KCC2 bumet counter | KCC2 secondary2 | HEK counter1 | KCC2 retest ouab | HEK counter2
CCOc1cc2[nH]c(=S)n(CCOC)c(=O)c2cc1OCC | - | - | - | . | - | - | . | . | . | . | . | .
Cc1ncn(-c2ccc(C(=O)Oc3ccccc3)cn2)n1 | - | - | - | - | - | - | . | . | . | . | . | .
O=S(=O)(c1ccccc1)N1CCn2c(nc3ccccc32)C1 | . | . | - | . | - | - | - | ? | - | - | - | -
CCOC(=O)c1cc(-c2c(Cl)cccc2Cl)no1 | - | . | - | - | - | . | . | . | . | . | . | .
Cc1nc2c(c(=O)n1Cc1ccccc1Cl)c1nc3ccccc3nc1n2Cc1ccco1 | . | . | . | - | . | . | . | . | . | . | . | .
C=CCn1c(-c2cc3cccc(OC)c3o2)n[nH]c1=S | 3.7 | - | - | - | - | - | - | 0.014 | - | 0.013 | ? | 0.016
S=c1[nH]nc(-c2cccnc2)n1/N=C/c1ccc(Br)s1 | 23 | - | - | - | - | - | - | 0.0546 | - | 0.0106 | - | 0.0115
COc1ccc(NC(=O)Cn2c(=O)sc3ccccc32)c(OC)c1 | -2.9 | . | - | - | - | - | - | - | - | ? | - | -
NNc1nc2sc3c(c2c(=O)n1Cc1ccccc1)CCC3 | 4.1 | - | - | - | - | . | - | 0.017 | - | ? | ? | -
CCOC(=O)c1c(-c2ccccc2)csc1NC(=O)/C(C#N)=C/c1ccc(OC)c(OC)c1 | - | . | - | - | - | - | . | . | . | . | . | .
Fc1ccc(NC(=S)Nc2nccs2)cc1 | 77 | - | - | - | - | - | 0.03 | 0.064 | ? | 0.1 | 0.083 | 0.026
O=C(NC(=S)Nc1cccc2cnccc12)c1ccccc1 | - | - | - | - | - | - | . | . | . | . | . | .
Clc1ccc(CNCCC2=CCCCC2)cc1 | - | - | - | . | - | - | . | . | . | . | . | .
O=c1oc(-c2ccc([N+](=O)[O-])cc2)nc2ccc(O)cc12 | - | - | - | - | - | - | . | . | . | . | . | .
COc1ccc(NC(=O)c2ccc(COc3ccccc3)o2)cc1 | -4.4 | . | - | . | - | - | - | - | - | - | ? | -
CCc1cc2ccc(OC)cc2nc1SCC(=O)N1CCN(C(=O)c2ccco2)CC1 | -4.1 | . | - | - | - | . | - | - | 0.0236 | 0.00524 | 0.012 | 0.00839
O=C(CSc1nnc(-c2ccco2)n1Cc1ccccc1)NCc1ccccc1 | - | - | - | . | - | - | . | . | . | . | . | .
CC(C)CC(c1nnnn1Cc1cccs1)N1CCN(c2nc3ccccc3s2)CC1 (stereo unspecified) | -5.11 | . | - | . | - | - | - | - | ? | - | ? | -
COc1ccc(NC(=O)CSc2nc(-c3ccncc3)nn2CC(=O)N2CCCC2)cc1 | -4.3 | - | - | - | - | - | - | - | - | - | - | -
COc1ccc(-c2nc3ccccc3c(=O)n2CCN2CCOCC2)cc1 | - | . | - | - | - | - | . | . | . | . | . | .
O=C(COc1ccccc1)Nc1nnc(-c2ccc3c(c2)CCCC3)o1 | 8.8 | . | - | . | - | - | ? | 0.061 | - | 0.024 | 0.041 | 0.012
CCC1=NN2C(=N)/C(=C\c3cccn3-c3ccc(C)c(C)c3)C(=O)N=C2S1 | 7 | - | - | - | - | - | - | 0.048 | 0.049 | 0.037 | 0.042 | 0.034
COc1cc(C(=O)OCC(=O)c2cc(C)n(C)c2C)cc(OC)c1OC | 6.7 | - | - | - | - | - | - | - | - | - | - | -
O=C(CSc1nnc(-c2ccco2)n1Cc1ccccc1)c1ccc(F)cc1 | -6.1 | . | - | - | - | - | - | ? | 0.021 | 0.0055 | 0.012 | ?

Screens deposited in PubChem BioAssay by several laboratories.
